Assay outcomes (PubChem BioAssay)
PLCg1 inh: PLC-gamma1 (human) inhibition, primary screen | P19174 | purified PLC-gamma1, fluorogenic substrate, fluorescence | inhibition, % at 12.2 µM | 0.84% of 370,000 active; in the data active = inhibition above about 9.5%
LEDGF integ inh: blocks HIV-1 LEDGF/p75-dependent DNA integration; TR-FRET IN-LEDGF/p75 DNA integration, Eu/Cy5; 0.64% of 370,000 active; AID 743269; inhibition, % at 3.7 µM;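 active = inhibition above the screen-wide mean plus 3 SD, cut at about 13% in these data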;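 note: signal is the Cy5 over europium emission ratio at 671 and 618 nm; 0% = plate median of compound wells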
UHRF1 binding: blocks human UHRF1 binding to methylated DNA | Q96T88 | UHRF1 binding to methylated oligo, TR-FRET | inhibition, % at 4.4 µM | 0.75% of 370,000 active | AID 687016; in the data active = inhibition above about 21%;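 note: UHRF1 SRA domain binding a hemimethylated CpG hairpin DNA probe; 0% = median of test compound wells and 100% = reference inhibitor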
PLCb3 inh: blocks human PLC-beta3 enzyme activity. Purified PLC-beta3, fluorogenic substrate, fluorescence. inhibition, % at 12.2 µM. 0.18% of 370,000 active; in the data active = inhibition above about 11%;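 note: 0% = median of compound wells on plate and 100% = full blocker control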
MBD2 DNA inh: blocks human MBD2 binding to methylated DNA | inhibition, % at 4.4 µM | TR-FRET, MBD2 binding to methylated oligonucleotide | AID 686964 | 0.31% of 370,000 active | Q9UBB5; in the data active = inhibition above about 13%
Target sequence (Q9UBB5 whole entry, looked up): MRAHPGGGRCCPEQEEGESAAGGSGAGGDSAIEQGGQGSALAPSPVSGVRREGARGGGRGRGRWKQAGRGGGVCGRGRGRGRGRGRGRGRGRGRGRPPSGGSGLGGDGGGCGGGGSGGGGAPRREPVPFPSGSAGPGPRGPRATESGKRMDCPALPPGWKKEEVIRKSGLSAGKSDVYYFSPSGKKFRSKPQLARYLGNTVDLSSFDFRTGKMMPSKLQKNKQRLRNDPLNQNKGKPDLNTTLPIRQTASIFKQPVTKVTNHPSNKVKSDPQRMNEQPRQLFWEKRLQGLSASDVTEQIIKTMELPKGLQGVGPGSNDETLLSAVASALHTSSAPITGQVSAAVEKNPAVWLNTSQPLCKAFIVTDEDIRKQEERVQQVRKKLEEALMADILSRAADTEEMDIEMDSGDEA
UHRF1 ctr MBD2: UHRF1 methyl-oligo binding inhibition as MBD2 counter-screen; shares compounds with MBD2 DNA inh; UHRF1 binding to methylated oligonucleotide, TR-FRET; inhibition, % at 4.4 µM; 25% of 1,000 active; AID 720530; in the data active = inhibition above about 21%;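 note: UHRF1 SRA domain binding a labeled hemimethylated CpG hairpin DNA; 0% = vehicle only and 100% = reference inhibitor with vehicle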
MBD2 confirm: MBD2-DBD methyl-DNA binding inhibition, TR-FRET confirmation; TR-FRET MBD2-DBD binding to methylated oligonucleotide; inhibition, % at 4.4 µM; shares compounds with MBD2 DNA inh; 26% of 1,000 active
PLCg1 ctr: PLC-gamma1 inhibition, counter-screen for PLC-beta3 hits | inhibition, % at 12.3 µM | shares compounds with PLCg1 inh | 3.1% of 3,300 active | purified PLC-gamma1, fluorogenic substrate, fluorescence; in the data active = inhibition above about 9.5%
PLCbeta3 conf: confirmation of human PLC-beta3 inhibitors | shares compounds with PLCg1 inh | purified PLC-beta3, fluorogenic substrate fluorescence | inhibition, % at 12.3 µM | 1% of 3,300 active | AID 743261; in the data active = inhibition above about 11%
IN multimer act: activates HIV-1 integrase multimerization in LEDGF counter-screen; shares compounds with LEDGF integ inh; TR-FRET HIV-1 integrase multimerization, biochemical; activation, % at 7.7 µM; 17% of 2,000 active; AID 1053131; in the data active = activation above about 8.9%
TR-FRET interf: counter-screen for LEDGF/p75 integration inhibitors: TR-FRET optical interference. shares compounds with LEDGF integ inh. TR-FRET optical interference counterscreen, HIV-1 IN multimerization. inhibition, % at 7.7 µM. 2,000 tested, under 10 active;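 active = inhibition above the mean over all tested compounds plus 3 SD, which no compound reached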;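 note: 0% = integrase with antibodies and DMSO and 100% = antibodies without integrase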
IN-LEDGF confirm: LEDGF/p75-dependent HIV-1 integration inhibition, confirmation | TR-FRET LEDGF/p75-dependent HIV-1 integration, biochemical | inhibition, % at 3.7 µM | shares compounds with LEDGF integ inh | 36% of 2,000 active
Active calls of the source: *; i = inactive; . = no result shown. In the library only some 2.4% were active in any assay of this set; here they are far more common. Cut-off read from the data, not from the text of the source, unless noted: active = inhibition above about 14%; inactive = the rest.

SMILES	PLCg1 inh	LEDGF integ inh	UHRF1 binding	PLCb3 inh	MBD2 DNA inh	UHRF1 ctr MBD2	MBD2 confirm	IN multimer act	TR-FRET interf	IN-LEDGF confirm	others
COc1ccc2nc(-c3ccco3)c(-c3ccco3)nc2c1	-122.9	64.5*	77.5*	-133.9	20.1*	24.6*	10.1	5.5	-27.6	49.7*
COC(CNC(=O)[C@H](Cc1ccccc1)NCC(=O)NC1CCCCC1)OC	0.3	-1.8	1.9	1.6	5.6	.	.	.	.	.
Cc1c(N)cc(N)cc1C(=O)O	-42.5	73.9*	73.2*	-69.9	25.9*	0.8	-2.2	6.0	-30.4	1.2
O=C(NC(=S)Nc1ccc(Br)cn1)c1cccs1	3.2	19.0*	36.7*	2.9	14.0*	4.4	-0.3	-2.5	8.9	-1.2
Nc1ccc2nc(-c3cccc(-c4nc5ccc(N)cc5[nH]4)c3)[nH]c2c1	-33.7	16.2*	25.6*	-64.3	13.6*	3.5	4.0	59.9*	-213.4	-11.5
NNC(=O)c1cccnc1Oc1ccccc1	-1.1	-1.7	-1.8	-6.8	5.9	.	.	.	.	.
FC(F)(F)c1nc(-c2ccncc2)ncc1-c1nnnn1-c1ccccc1	2.1	0.1	0.3	2.1	-2.2	.	.	.	.	.
Cc1onc(-c2ccccc2Cl)c1C(=O)NCc1ccco1	-10.8	44.0*	41.3*	-12.1	25.8*	18.7	14.0*	10.0*	-50.5	30.5*
CSc1nc(N(CCO)CCO)c2sc3nc(-c4ccco4)c4c(c3c2n1)CCC4	-209.0	15.8*	24.1*	-254.6	18.5*	30.7*	36.2*	11.9*	-59.8	52.9*
COc1ccc(-c2cc(=O)[nH][nH]2)cc1OC	-156.9	41.6*	17.2	-244.4	15.9*	2.7	-0.2	0.8	-2.8	6.8
OC(c1ccccc1)(c1ccccc1)c1cnc2ccccn12	1.9	2.0	1.7	2.5	1.6	.	.	.	.	.
CC(=O)N1CCC(N(CCCOC(C)C)C(=O)Nc2ccc(C)c(C)c2)CC1	1.2	-3.0	-1.7	0.0	-0.9	.	.	.	.	.
O=C(NCc1ccc(C(=O)N2CCCC2)cc1)c1cccc(Br)c1	-0.8	-1.2	4.2	2.1	0.5	.	.	.	.	.
Cc1ccc(-c2cc(-c3nnc(SCC(=O)N4c5ccccc5Sc5ccc(Cl)cc54)n3N)[nH]n2)cc1	0.5	1.3	0.3	3.0	0.8	.	.	.	.	.
COC(=O)CCCCCCCCC(O)CN(C)C (stereo not drawn)	0.7	-3.6	1.1	-5.6	1.5	.	.	.	.	.
COc1ccc(S(=O)(=O)NCc2ccc(C(=O)O)cc2)cc1	3.3	-5.7	3.1	4.0	-0.6	.	.	.	.	.
COC(=O)[C@]12C[C@H](CC(=O)N3CCCC3)C(=O)N(Cc3ccco3)C1=C[C@H](C1CCCC1)O[C@@H]2C	2.0	2.2	3.5	1.4	1.6	.	.	.	.	.
O=C1OC(c2ccc(Cl)cc2)=N/C1=C\C=C\c1ccco1	-8.1	36.2*	40.4*	-27.1	14.1*	10.7	-0.2	-0.8	4.0	-1.4
COc1ccc(S(=O)(=O)/N=C2/NC(=O)/C(=C/c3ccco3)S2)cc1	-130.6	38.7*	75.8*	-176.4	21.6*	19.0	2.9	1.2	-6.2	11.6
O=C1C(=Cc2ccco2)CCC1=Cc1ccco1	11.1*	91.2*	99.8*	-3.9	102.9*	96.1*	53.4*	14.4*	-72.8	92.9*
Nc1ccc(C(CC(=O)O)n2cccc2)cc1 (stereo not drawn)	26.2*	64.9*	100.3*	14.3*	42.8*	8.8	1.1	0.2	-1.1	4.1	PLCg1 ctr=-4.1;PLCbeta3 conf=-2.6
CCC(=O)Nc1nnc(S(=O)(=O)N2CCCCCC2)s1	0.5	4.6	-0.1	2.5	-0.5	.	.	.	.	.
COc1ccc(CN[C@@H]2CC[C@@]34CCCN3C(=O)CCC[C@H]4C2)cc1OC	-2.2	2.9	1.2	3.2	-6.4	.	.	.	.	.
C=C(C)C(=O)Nc1cccc(C2=NOC3(C2)C[C@@H](C(N)=O)N(C(=O)C(=C)C)C3)c1 (stereo partly drawn)	0.2	15.5*	73.6*	0.9	35.1*	72.8*	41.8*	17.4*	-87.8	30.0*
Nc1c(C(=O)NCC2CCCO2)sc2nc3c(c(-c4ccco4)c12)CC/C3=C\c1ccco1 (stereo not drawn)	-38.2	65.2*	42.1*	-47.8	20.8*	92.2*	106.3*	54.1*	-192.9	84.5*
COc1ccc(NC(=O)CSc2sc3c(O)cc(=O)[nH]c3c2C#N)c(OC)c1	-7.2	16.0*	56.3*	-35.7	29.6*	21.9*	12.1	21.0*	-105.7	33.7*
COc1ccc(C(C(=O)N(C)C2CCCC2)N(Cc2ccc(F)cc2)C(=O)c2cc(C)[nH]n2)cc1OC (stereo not drawn)	5.1	2.3	1.3	2.2	-1.2	.	.	.	.	.
C=C(C)C(=O)Nc1cccc(C2=NOC3(C2)C[C@H](C(N)=O)N(C(=O)/C=C/C)C3)c1 (stereo partly drawn)	11.5*	25.5*	82.4*	5.5	46.1*	72.9*	48.1*	19.0*	-95.9	34.0*	PLCg1 ctr=-8.0;PLCbeta3 conf=-2.8
CCOC(=O)C(C)N1C(=O)S/C(=C\c2ccc(-c3ccccc3C(=O)O)o2)C1=O (stereo not drawn)	i	17.8*	54.7*	i	31.3*	49.4*	15.6*	5.7	-20.4	17.7*
c1coc(-c2nc(-c3ccco3)c(-c3ccco3)nc2-c2ccco2)c1	-154.5	89.7*	95.0*	-189.2	66.6*	41.9*	19.6*	8.5	-30.0	82.1*
